The values below come from the supplement of paper PMC8285479.

This assay relates to NCI-H1944. Nature of the assay: normalised cell viability (NPI; 0 = phenylarsine oxide control, 1 = DMSO control) (fraction of DMSO control); NCI-H1944 is a non-small cell lung cancer line; higher = more viable cells (less compound toxicity). To be noted: 6 days.
Where [1] appears, read: glucocorticoid arm: hydrocortisone 2.75 uM co-treatment, compound 1 µM.
The mark [2] stands for this setting: glucocorticoid arm: hydrocortisone 2.75 uM co-treatment, compound 5 µM.
Where [3] appears, read: glucocorticoid arm: hydrocortisone 2.75 uM pre-treated 2 days and continued, compound 1 µM.
Setting [4] is: glucocorticoid arm: hydrocortisone 2.75 uM pre-treated 2 days and continued, compound 5 µM.
Where [5] appears, read: glucocorticoid arm: vehicle, compound 1 µM.
Setting [6] is: glucocorticoid arm: vehicle, compound 5 µM.

Where a name gives a salt, the structure may show the parent alone. ± gives the standard deviation of the averaged measurements. In all, about 1,900 compounds were measured (“normalised cell viability (NPI; 0 = phenylarsine oxide control, 1 = DMSO control)”: median about 1, lowest 2% from about 0.039 on). Shown is part of a subset that was picked to be rich in the lowest values.
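Further: CTB read-out in 384-well plates, triplicate wells, NPI normalised per plate against 1 µM phenylarsine oxide (0) and 0.1% DMSO (1) controls.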

For `CN1CCN(C2Cc3ccccc3Sc3ccc(Cl)cc32)CC1` (racemic) [(±)-Octoclothepin maleate], the normalised cell viability worked out at 1.01 ± 0.011 under setting [1]; 0.9477 ± 0.0045 under setting [2]; 1.01 ± 0.015 under setting [3]; 1.05 ± 0.087 under setting [4]; 1 ± 0.0095 under setting [5]; 1 ± 0.011 under setting [6].
As for `[N-]=[N+]=Nc1ccc(C(=O)CSC[C@H](NC(=O)CC[C@H](N)C(=O)O)C(=O)NCC(=O)O)cc1` [S-(p-Azidophenacyl)glutathione], the normalised cell viability is, setting by setting: under setting [1], 1.017 ± 0.0058; under setting [2], 0.814 ± 0.0099; under setting [3], 0.9947 ± 0.0067; under setting [4], 1 ± 0.021; under setting [5], 0.988 ± 0.014; under setting [6], 0.517 ± 0.38.
Turning to `COCC[n+]1c2c(n(Cc3cnccn3)c1C)C(=O)c1ccccc1C2=O`, the normalised cell viability was found to be 0.00685 ± 0.0014 under setting [1]; 0.00188 ± 0.0012 under setting [2]; 0.00552 ± 0.0012 under setting [3]; 0.0024 ± 0.00039 under setting [4]; 0.00736 ± 0.00083 under setting [5]; 0.00199 ± 0.00048 under setting [6].
In the case of `OC[C@H]1O[C@@H](n2cnc3c(Nc4ccccc4)ncnc32)[C@H](O)[C@@H]1O` [N6-Phenyladenosine], the normalised cell viability by setting is: under setting [1], 1 ± 0.014; under setting [2], 1.01 ± 0.011; under setting [3], 1.02 ± 0.022; under setting [4], 1.013 ± 0.0058; under setting [5], 1.01 ± 0.01; under setting [6], 1.002 ± 0.0076.
With `COc1[nH]c2ccc(F)cc2c1C(=O)OCC1CCN(CCNS(C)(=O)=O)CC1.NS(=O)(=O)O`, the normalised cell viability was 1.023 ± 0.0058 under setting [1]; 0.955 ± 0.011 under setting [2]; 1.017 ± 0.0058 under setting [3]; 0.989 ± 0.021 under setting [4]; 0.9993 ± 0.0011 under setting [5]; 1.007 ± 0.0058 under setting [6].
Consider `CN(C)Cc1ccc(S(=O)(=O)n2ccc(/C=C/C(=O)NO)c2)cc1` [Resminostat], for which the normalised cell viability was found to be 0.941 ± 0.011 under setting [1]; 0.92 ± 0.018 under setting [2]; 0.961 ± 0.011 under setting [3]; 1.023 ± 0.0058 under setting [4]; 1.001 ± 0.0081 under setting [5]; 0.214 ± 0.026 under setting [6].
For `O=C(/C=C/c1ccc(CN(CCO)CCc2c[nH]c3ccccc23)cc1)NO` [LAQ824 (Dacinostat)], the normalised cell viability by setting is: under setting [1], 0.00706 ± 0.0016; under setting [2], -0.000483 ± 0.0039; under setting [3], 0.0151 ± 0.00085; under setting [4], 0.00158 ± 0.00078; under setting [5], 0.0063 ± 0.00096; under setting [6], -0.000399 ± 0.00047.
On to `N[C@@H](Cc1c[nH]c2ccccc12)C(=O)O` [L-Tryptophan], for which the normalised cell viability runs as follows: under setting [1], 1.01; under setting [2], 1.027 ± 0.0058; under setting [3], 1.03 ± 0.032; under setting [4], 1.033 ± 0.0058; under setting [5], 0.999 ± 0.001; under setting [6], 1.003 ± 0.0058.
Turning to `Ic1ccc(N2CCN(Cc3c[nH]c4ncccc34)CC2)cc1` [L-750,667 trihydrochloride], the normalised cell viability under setting [1] was 0.969 ± 0.003; the normalised cell viability under setting [2] worked out at 0.883 ± 0.014; the normalised cell viability under setting [3] worked out at 0.99 ± 0.0044; the normalised cell viability under setting [4] was found to be 0.999 ± 0.087; the normalised cell viability under setting [5] came out at 0.988 ± 0.011; the normalised cell viability under setting [6] amounted to 0.998 ± 0.019.
For `CC1CCN=C(N)S1` (racemic) [(±)-AMT hydrochloride], the normalised cell viability worked out at 0.982 ± 0.015 under setting [1]; 0.968 ± 0.015 under setting [2]; 0.9923 ± 0.0067 under setting [3]; 0.975 ± 0.0071 under setting [4]; 0.9907 ± 0.0095 under setting [5]; 0.9677 ± 0.0046 under setting [6].
With `OCc1ccc(-c2ccc(-c3ccc(CO)s3)o2)s1`, the normalised cell viability by setting is: under setting [1], 0.979 ± 0.0061; under setting [2], 0.0751 ± 0.0071; under setting [3], 1.017 ± 0.0058; under setting [4], 0.358 ± 0.022; under setting [5], 0.621 ± 0.045; under setting [6], 0.0128 ± 0.0026.
In the case of `CCc1ccc(/C=C2/SC(=S)NC2=O)cc1`, the normalised cell viability under setting [1] turned out to be 1.01 ± 0.017; the normalised cell viability under setting [2] came out at 1.06 ± 0.011; the normalised cell viability under setting [3] worked out at 1.04; the normalised cell viability under setting [4] amounted to 1.04 ± 0.021; the normalised cell viability under setting [5] was 1.007 ± 0.0058; the normalised cell viability under setting [6] came out at 1.013 ± 0.0058.
With `COC(=O)C(N)Cc1ccc(Cl)cc1` (racemic) [DL-p-Chlorophenylalanine methyl ester hydrochloride], the normalised cell viability worked out at 1.02 ± 0.01 under setting [1]; 1.02 ± 0.015 under setting [2]; 1.017 ± 0.0058 under setting [3]; 1.02 ± 0.014 under setting [4]; 1.006 ± 0.0069 under setting [5]; 1.017 ± 0.0058 under setting [6].
Turning to `NC[C@@H]1O[C@H](C23CC4CC(CC(C4)C2)C3)Cc2c1ccc(O)c2O`, the normalised cell viability is, setting by setting: under setting [1], 1.01 ± 0.012; under setting [2], 0.0562 ± 0.02; under setting [3], 1.01 ± 0.011; under setting [4], 0.996 ± 0.077; under setting [5], 1.01 ± 0.011; under setting [6], 0.0119 ± 0.0027.
